# Source: PubChem BioAssay
# Values joined by “and” are separate entries in the source; they are usually repeats but may differ in a detail not shown here. Equal values may be shown once. Some structures have more than one record in an assay (separate samples or runs), and their calls can disagree. Active and inactive are the calls of the source.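 How the source made its calls, unless noted: active means mean z-score across replicates of 1.96 or higher in either the MELAS or the Rieske mutant cell line; inactive means the rest.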
# Key:
# [1] = viability loss with induced miR-34 in A549 – imaging, A549 dox-inducible miR-34, nuclei and caspase counts, primary screen (AID 1347080;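 active means compounds whose cell count with miR-34 switched on is under 0.7 times the count with it off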); conditions: A549 miR-34 inducible, Hoechst nuclei count, 48 h
# [2] = MELAS cybrid and Rieske KO viability enhancers – cell-based, MELAS cybrids, Rieske KO mouse fibroblasts, CellTiter-Glo, primary screen (AID 1508586); conditions: low glucose;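 further: z relative to plate mean and SD of compound and empty wells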
# [3] = blockers of cellular phospholipid synthesis – cell-based, LOPAC library, screen 4, primary screen (AID 1347384; call rule not given here); conditions: animal cells, phospholipid biosynthesis inhibition screen; at 10 µM
# [4] = stronger effect = lower value, cell number ratio, induced over uninduced
# [5] = measured here: relative caspase fold change +Dox/-Dox
# [6] = measured here: total cells with miR-34 induction, stronger effect = lower value
# [7] = measured here: total cells without miR-34 induction
# [8] = MELAS cybrid survival, CellTiter-Glo 48 h, stronger effect = higher value
# [9] = Rieske KO mouse fibroblast survival, CellTiter-Glo 72 h
Compound,"fold change [1, 4]","fold change [1, 5]","cell count [1, 6]","cell count [1, 7]","z-score [2, 8]","z-score [2, 9]",outcome [3]
COCc1c(C(C)C)nc(C(C)C)c(/C=C/[C@@H](O)C[C@@H](O)CC(=O)O)c1-c1ccc(F)cc1,1.07 (inactive),1.46,1320,1240,-1.23 (inactive),-0.402,
Cn1c([N+](=O)[O-])cnc1COC(N)=O,0.949 (inactive) and 0.998 (inactive) and 0.92 (inactive),0.814 and 0.524 and 4.33,9230 and 8250 and 11400,9730 and 8270 and 12400,-0.153 (inactive) and -0.082 (inactive),-0.129 and 0.703,
N=C(N)N,0.954 (inactive) and 0.99 (inactive),0.786 and 0.574,8580 and 8630,9000 and 8720,-0.279 (inactive),-0.172,
O=C(O)CCC(=O)Nc1ccc(S(=O)(=O)Nc2nccs2)cc1,0.889 (inactive) and 0.92 (inactive),0.9 and 3.43,8630 and 11000,9720 and 12000,0.0389 (inactive),0.552,
O=C(O)c1ccccc1C(=O)Nc1ccc(S(=O)(=O)Nc2nccs2)cc1,0.914 (inactive) and 0.897 (inactive),1.08 and 2.76,8730 and 11300,9550 and 12600,0.52 (inactive),0.0843,
Cc1cc(CC(=O)O)n(C)c1C(=O)c1ccc(Cl)cc1,0.925 (inactive) and 0.888 (inactive),1.12 and 2.44,9260 and 11200,10000 and 12600,-0.685 (inactive),-0.331,
CN(C)/N=N/c1nc[nH]c1C(N)=O,0.938 (inactive) and 0.895 (inactive),1.29 and 2.08,11400 and 9140,12200 and 10200,0.302 (inactive),0.971,
CCCCC(CC)CN1CN(CC(CC)CCCC)CC(C)(N)C1 (configuration not stated),0.838 (inactive),1.46,8130,9710,-1.45 (inactive),-0.231,
Cc1cc(-c2ccccc2)nnc1NCCN1CCOCC1,0.881 (inactive) and 0.888 (inactive),0.934 and 3.7,8700 and 11800,9870 and 13300,0.442 (inactive),0.39,
NC(=NCCCCCCN=C(N)/N=C(\N)Nc1ccc(Cl)cc1)/N=C(\N)Nc1ccc(Cl)cc1,0.918 (inactive) and 0.785 (inactive),1.13 and 3.13,1670 and 3350,1820 and 4270,-4.55 (inactive),-0.0121,
Cc1ccc(C(=O)C(C)CN2CCCCC2)cc1 (configuration not stated),0.986 (inactive),0.455,8610,8730,-0.166 (inactive),-0.145,
CC(=O)[C@@]1(O)CC[C@H]2[C@@H]3C[C@H](C)C4=CC(=O)C=C[C@]4(C)[C@@]3(F)[C@@H](O)C[C@@]21C,0.84 (inactive),1.39,6290,7490,-0.955 (inactive),0.456,
Cc1cc(C)nc(NS(=O)(=O)c2ccc(N)cc2)n1,0.847 (inactive) and 0.927 (inactive) and 0.901 (inactive),1.07 and 0.872 and 2.46,9060 and 8070 and 10900,10700 and 8710 and 12100,-0.0833 (inactive) and 0.863 (inactive),-0.156 and 0.665,
COc1cnc(NS(=O)(=O)c2ccc(N)cc2)nc1,0.943 (inactive) and 0.91 (inactive) and 0.881 (inactive),1.15 and 0.841 and 2.64,9880 and 7410 and 11400,10500 and 8140 and 12900,-0.122 (inactive) and -0.879 (inactive),-1.17 and -0.837,
CCOc1ccc(Cc2nccc3cc(OCC)c(OCC)cc23)cc1OCC,0.917 (inactive),1.32,5900,6440,0.91 (inactive),1.27,
C[C@H](N)[C@H](O)c1cccc(O)c1,0.936 (inactive) and 0.834 (inactive),1.15 and 3.09,9120 and 10800,9740 and 13000,0.835 (inactive),0.306,
CCC(=O)c1c(O)cc(O)cc1O,0.895 (inactive),0.888,7860,8770,-0.229 (inactive),-0.146,
CCN(CCCCOC(=O)c1ccc(OC)c(OC)c1)C(C)Cc1ccc(OC)cc1 (configuration not stated),0.98 (inactive) and 0.929 (inactive),1.13 and 3.04,7620 and 11300,7780 and 12200,1.33 (inactive),0.343,
CCCCOc1ccc(OCCCN2CCOCC2)cc1,0.766 (inactive) and 0.863 (inactive) and 0.924 (inactive),1.42 and 1.47 and 3.29,7600 and 7830 and 11600,9930 and 9070 and 12500,-0.0227 (inactive) and 0.258 (inactive),-0.168 and -0.646,
Cc1c(NC(=O)c2cccnc2)c(=O)n(-c2ccccc2)n1C,0.892 (inactive),1.07,8460,9480,0.707 (inactive),0.58,
CCn1cc(C(=O)O)c(=O)c2cnc(N3CCCC3)nc21,0.925 (inactive),1.02,8260,8920,-0.0207 (inactive),-0.983,
COC(=O)[C@H]1[C@H]2C[C@@H]3c4[nH]c5cc(OC)ccc5c4CCN3C[C@H]2C[C@@H](OC(=O)c2cc(OC)c(OC)c(OC)c2)[C@@H]1OC,,,,,0.355 (inactive),1.28,inactive
CCO/C([O-])=N/c1c[n+](N2CCOCC2)no1,,,,,0.408 (inactive) and -0.37 (inactive),0.123 and -0.771,
CC(=O)O[C@]1(C(C)=O)CC[C@H]2[C@@H]3C=C(Cl)C4=CC(=O)CC[C@]4(C)[C@H]3CC[C@@]21C,,,,,-0.83 (inactive),0.517,
CNC1(C)C2CCC(C2)C1(C)C (configuration not stated),,,,,-0.287 (inactive) and -0.243 (inactive),0.191 and -0.476,inactive

Compound,"fold change [1, 4]","fold change [1, 5]","cell count [1, 6]","cell count [1, 7]","z-score [2, 8]","z-score [2, 9]",outcome [3]
Cc1ncc([N+](=O)[O-])n1CC(O)CCl (configuration not stated),,,,,-0.127 (inactive) and -0.079 (inactive),-0.152 and -0.097,
CC(=O)OCC(=O)NCCCOc1cccc(CN2CCCCC2)c1,,,,,-0.52 (inactive) and 0.36 (inactive) and 0.133 (inactive),-0.102 and 0.209 and -1.07,
Clc1ccc2c(c1)CCc1cccnc1C2=C1CCNCC1,,,,,-0.116 (inactive) and -0.424 (inactive) and -0.172 (inactive),-0.231 and 0.543 and -0.35,
COc1cc(C(=O)OCCCN2CCCN(CCCOC(=O)c3cc(OC)c(OC)c(OC)c3)CC2)cc(OC)c1OC,,,,,0.925 (inactive) and 0.274 (inactive),0.203 and 0.937,inactive
C[N+](C)(C)CCOC(N)=O,,,,,-0.544 (inactive) and -0.486 (inactive),-1.06 and 1.01,inactive
CCc1nn(CCCN2CCN(c3cccc(Cl)c3)CC2)c(=O)n1CCOc1ccccc1,,,,,-0.135 (inactive) and 0.202 (inactive),-0.202 and -0.42,
Nc1ccc(N=Nc2ccccc2)c(N)n1,,,,,3.05 (active) and 0.049 (inactive) and 2.48 (active),0.473 and -0.21 and 1.1,
O=C1[C@H]2CCCC[C@H]2C(=O)N1CCCCN1CCN(c2nsc3ccccc23)CC1,,,,,1.02 (inactive),0.693,
COc1ccccc1OCC(O)CO (configuration not stated),,,,,-0.233 (inactive) and 0.795 (inactive) and 1.3e-05 (inactive),-0.0145 and 0.521 and -0.435,
c1ccc(CN(CC2=NCCN2)c2ccccc2)cc1,,,,,0.519 (inactive) and -0.255 (inactive) and -0.229 (inactive),-0.208 and -0.144 and -0.113,
Cc1scc2c1N(C(=O)CN1CCN(C)CC1)c1ccccc1NC2=O,,,,,0.644 (inactive) and 0.966 (inactive),0.467 and 0.592,inactive
O=C1C(=O)c2ccccc2C(O)=C1C1CCC(c2ccc(Cl)cc2)CC1 (configuration not stated),,,,,-0.28 (inactive) and 0.215 (inactive) and 0.186 (inactive),-0.105 and 0.155 and 0.7,
COC(=O)C1=C(C)NC(C)=C(C(=O)OCC(C)C)C1c1ccccc1[N+](=O)[O-] (configuration not stated),,,,,-0.516 (inactive) and 0.43 (inactive) and -1.18 (inactive),0.274 and 1.45 and 0.961,
Brc1c(NC2=NCCN2)ccc2nccnc12,,,,,-0.224 (inactive) and -0.413 (inactive),-0.21 and -1.29,inactive
OCCOCCN1CCN(C2=Nc3ccccc3Sc3ccccc32)CC1,,,,,-0.365 (inactive) and 0.666 (inactive) and 0.0103 (inactive),-0.209 and 0.244 and 1.08,
Clc1ccccc1C(c1ccccc1)(c1ccccc1)n1ccnc1,,,,,-0.333 (inactive) and -0.755 (inactive),0.273 and 0.133,inactive
Cc1cccc(C)c1OCC(C)N (configuration not stated),,,,,-0.0413 (inactive) and -0.119 (inactive),-0.286 and -0.0916,inactive
O=C1NCC2(CCN(CCc3ccccc3)CC2)O1,,,,,-0.249 (inactive) and 0.534 (inactive),-0.174 and -0.0853,inactive
CC(=O)Oc1ccc(C(c2ccc(OC(C)=O)cc2)c2ccccn2)cc1,,,,,-0.393 (inactive) and -0.251 (inactive) and -0.144 (inactive),-0.124 and -0.26 and 0.348,
CN1CCN(CC(=O)N2c3ccccc3C(=O)Nc3cccnc32)CC1,,,,,0.149 (inactive) and -0.644 (inactive),-0.103 and -0.194,inactive
COc1ccc(CCN2CCC(Nc3nc4ccccc4n3Cc3ccc(F)cc3)CC2)cc1,,,,,-0.668 (inactive) and -0.11 (inactive),-1.26 and 1.21,
Nc1c(Br)cc(Br)cc1CNC1CCC(O)CC1 (configuration not stated),,,,,-0.0247 (inactive) and 0.738 (inactive) and 0.116 (inactive),-0.062 and -0.225 and -0.64,
Nc1ccc(O)c(C(=O)O)c1,,,,,-0.293 (inactive) and -0.757 (inactive) and 0.532 (inactive),0.059 and -0.214 and -0.391,
O=C1c2cccc3c2[C@H](CCC3)CN1[C@@H]1CN2CCC1CC2,,,,,0.942 (inactive),0.737,
